In PubChem BioAssay AID1159580 (chemical genetic matrix, 2015):
Where “and” joins values, the source holds several entries; their conditions need not be identical. Equal values may be shown once. The campaign covered roughly 5,500 compounds. About 2,000 (36%) were called active. Roughly 18% stayed inconclusive and do not appear here. Rule as the data show it: active = normalized growth mostly below about 0.91 (no sharp cut-off); inconclusive = no clear call, values can overlap the other calls; inactive = mostly above about 0.92. The list shows a part of the results.

Experiment: chemical genetic growth profiling, strain panel (AID 1159580);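 also: tested at 20 µM; growth read once vehicle control cultures reached saturation at 30 °C; 1 = growth at the plate median or of vehicle wells; lower values mean less growth of the strain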
Conditions: S. cerevisiae deletion strains, growth OD

Measured: normalized growth

CC(=O)Nc1cc([As](=O)(O)O)ccc1O
inactive: locus YAL013W, strain DEP1, stronger effect = lower value 0.996 | locus YAL021C, strain ccr4, stronger effect = lower value 1.01 | locus YAL026C, strain drs2, stronger effect = lower value 1.01 | locus YAL030W, strain snc1, stronger effect = lower value 1.01 | locus YBL061C, strain skt5, stronger effect = lower value 1 | locus YBR009C, strain hhf1, stronger effect = lower value 1.01 | locus YBR021W, strain FUR4, stronger effect = lower value 1.05 | locus YBR023C, strain chs3, stronger effect = lower value 1.01 | locus YBR171W, strain sec66, stronger effect = lower value 1.01 | locus YBR229C, strain ROT2, stronger effect = lower value 1.01 | locus YBR231C, strain swc5, stronger effect = lower value 1.01 | locus YBR279W, strain paf1, stronger effect = lower value 0.999 | locus YCL011C, strain gbp2, stronger effect = lower value 1.02 | locus YCL016C, strain dcc1, stronger effect = lower value 0.994 | locus YCL029C, strain bik1, stronger effect = lower value 0.981 | locus YCL061C, strain MRC1, stronger effect = lower value 0.995 | locus YCL069W, strain vba3, stronger effect = lower value 1.01 | locus YCR088W, strain abp1, stronger effect = lower value 1.01 | locus YDL005C, strain med2, stronger effect = lower value 1 | locus YDL035C, strain GPR1, stronger effect = lower value 0.999 | locus YDL040C, strain nat1, stronger effect = lower value 1.01 | locus YDL074C, strain BRE1, stronger effect = lower value 0.936 | locus YDL101C, strain DUN1, stronger effect = lower value 0.992 | locus YDL185W, strain tfp1, stronger effect = lower value 0.945 | locus YDL192W, strain arf1, stronger effect = lower value 0.994 | locus YDR001C, strain nth1, stronger effect = lower value 1.02 | locus YDR069C, strain doa4, stronger effect = lower value 1.01 | locus YDR101C, strain arx1, stronger effect = lower value 0.936 | locus YDR137W, strain rgp1, stronger effect = lower value 1.01 | locus YDR150W, strain NUM1, stronger effect = lower value 0.997 | locus YDR159W, strain sac3, stronger effect = lower value 0.988 | locus YDR162C, strain NBP2, stronger effect = lower value 0.996 | locus YDR195W, strain ref2 0.995 | locus YDR297W, strain sur2, stronger effect = lower value 1.01 | locus YDR318W, strain mcm21, stronger effect = lower value 1 | locus YDR334W, strain swr1, stronger effect = lower value 1.02 | locus YDR335W, strain msn5, stronger effect = lower value 1.01 | locus YDR388W, stronger effect = lower value 0.997 | locus YDR392W, strain spt3, stronger effect = lower value 0.905 | locus YDR502C, strain sam2, stronger effect = lower value 1.02 | locus YEL003W, strain gim4, stronger effect = lower value 1.01 | locus YEL037C, strain rad23, stronger effect = lower value 1.01 | locus YEL061C, strain CIN8 (second series), stronger effect = lower value 1.02 | locus YEL061C, strain CIN8, stronger effect = lower value 1 | locus YER015W, strain faa2, stronger effect = lower value 0.998 | locus YER016W, strain bim1, stronger effect = lower value 1.01 | locus YER110C, stronger effect = lower value 0.983 | locus YER111C, strain swi4, stronger effect = lower value 1 | locus YER155C, strain BEM2 (second series), stronger effect = lower value 0.982 | locus YER155C, strain BEM2, stronger effect = lower value 1.01 | locus YER167W, strain BCK2, stronger effect = lower value 0.996 | locus YFR010W, strain ubp6, stronger effect = lower value 1.03 | locus YGL078C, strain dbp3, stronger effect = lower value 0.985 | locus YGL086W, strain mad1, stronger effect = lower value 0.996 | locus YGL167C, strain pmr1, stronger effect = lower value 1.01 | locus YGL173C, strain kem1, stronger effect = lower value 1.01 | locus YGL227W, strain vid30, stronger effect = lower value 1.01 | locus YGL240W, strain doc1, stronger effect = lower value 0.978 | locus YGL248W, strain PDE1, stronger effect = lower value 1.01 | locus YGL253W, strain hxk2, stronger effect = lower value 1.02 | locus YGR078C, strain PAC10, stronger effect = lower value 1 | locus YGR135W, strain pre9, stronger effect = lower value 1.01 | locus YGR252W, strain gcn5, stronger effect = lower value 1.11 | locus YHR013C, strain ard1, stronger effect = lower value 0.997 | locus YHR027C, strain rpn1, stronger effect = lower value 1.02 | locus YHR030C, strain SLT2, stronger effect = lower value 0.981 and 1.03 | locus YHR079C, strain IRE1 (second series), stronger effect = lower value 0.983 | locus YHR079C, strain IRE1, stronger effect = lower value 1.01 | locus YHR094C, strain hxt1, stronger effect = lower value 0.996 | locus YHR129C, strain ARP1, stronger effect = lower value 0.985 | locus YHR142W, strain chs7, stronger effect = lower value 1.03 | locus YHR200W, strain rpn10, stronger effect = lower value 0.991 | locus YIL066C, strain RNR3, stronger effect = lower value 0.998 | locus YIL073C, strain SPO22, stronger effect = lower value 0.99 | locus YIL125W, strain kgd1, stronger effect = lower value 0.985 | locus YIR030C, strain dcg1, stronger effect = lower value 0.992 | locus YJL092W, strain hpr5, stronger effect = lower value 1 | locus YJL095W, strain BCK1 (second series), stronger effect = lower value 1.03 | locus YJL095W, strain BCK1, stronger effect = lower value 1.03 and 1.02 | locus YJL115W, strain asf1, stronger effect = lower value 1.01 | locus YJL129C, strain trk1, stronger effect = lower value 1.01 | locus YJL134W, strain LCB3, stronger effect = lower value 0.997 | locus YJL154C, strain vps35, stronger effect = lower value 1.01 | locus YJL164C, strain tpk1, stronger effect = lower value 1 | locus YJL166W, strain qcr8, stronger effect = lower value 0.999 | locus YJL168C, strain set2, stronger effect = lower value 0.932 | locus YJL187C, strain SWE1 (second series), stronger effect = lower value 0.995 | locus YJL187C, strain SWE1, stronger effect = lower value 1.04 | locus YJR043C, strain POL32, stronger effect = lower value 0.997 | locus YJR066W, strain TOR1, stronger effect = lower value 0.961 | locus YJR075W, strain HOC1, stronger effect = lower value 0.983 | locus YKL009W, strain mrt4, stronger effect = lower value 0.956 | locus YKL068W, stronger effect = lower value 0.986 | locus YKL085W, strain MDH1 (second series), stronger effect = lower value 0.982 | locus YKL085W, strain MDH1, stronger effect = lower value 0.982 | locus YKL160W, strain elf1, stronger effect = lower value 0.981 | locus YKR001C, strain vps1, stronger effect = lower value 0.999 | locus YKR026C, strain gcn3, stronger effect = lower value 1 | locus YKR091W, strain srl3, stronger effect = lower value 1.01 | locus YLL001W, strain dnm1, stronger effect = lower value 0.99 | locus YLL026W, stronger effect = lower value 1 | locus YLL041C, strain sdh2, stronger effect = lower value 1 | locus YLR027C, strain aat2, stronger effect = lower value 1 | locus YLR039C, strain RIC1, stronger effect = lower value 1.01 | locus YLR058C, strain SHM2, stronger effect = lower value 0.994 | locus YLR102C, strain apc9, stronger effect = lower value 0.984 | locus YLR113W, strain HOG1, stronger effect = lower value 1.01 | locus YLR221C, strain rsa3, stronger effect = lower value 1.02 | locus YLR258W, strain gsy2, stronger effect = lower value 0.998 | locus YLR262C, strain YPT6 (second series), stronger effect = lower value 0.999 | locus YLR262C, strain YPT6, stronger effect = lower value 1.01 | locus YLR268W, strain sec22, stronger effect = lower value 0.964 | locus YLR320W, strain mms22, stronger effect = lower value 0.995 | locus YLR330W, strain CHS5, stronger effect = lower value 1 | locus YLR342W, strain FKS1 (second series), stronger effect = lower value 1.01 | locus YLR342W, strain FKS1, stronger effect = lower value 1.01 | locus YLR357W, strain rsc2, stronger effect = lower value 1 | locus YLR370C, strain arc18, stronger effect = lower value 1.01 | locus YLR371W, strain rom2, stronger effect = lower value 0.984 | locus YLR384C, strain iki3, stronger effect = lower value 0.998 | locus YLR418C, strain cdc73, stronger effect = lower value 0.997 | locus YML016C, strain PPZ1, stronger effect = lower value 0.995 | locus YML032C, strain rad52, stronger effect = lower value 1.03 | locus YML120C, strain ndi1, stronger effect = lower value 1.01 | locus YML124C, strain tub3, stronger effect = lower value 0.981 | locus YMR058W, strain fet3, stronger effect = lower value 1.01 | locus YMR078C, strain ctf18, stronger effect = lower value 0.976 | locus YMR125W, strain sto1, stronger effect = lower value 1 | locus YMR129W, stronger effect = lower value 1.01 | locus YMR205C, strain PFK2, stronger effect = lower value 0.994 | locus YMR223W, strain ubp8, stronger effect = lower value 1.01 | locus YMR231W, strain pep5, stronger effect = lower value 0.996 | locus YMR307W, strain GAS1, stronger effect = lower value 1.17 | locus YNL067W, strain RPL9B, stronger effect = lower value 0.983 | locus YNL071W, strain lat1, stronger effect = lower value 1.01 | locus YNL183C, strain NPR1, stronger effect = lower value 0.973 | locus YNL209W, strain ssb2, stronger effect = lower value 1.01 | locus YNL233W, strain BNI4, stronger effect = lower value 1.01 | locus YNL248C, strain rpa49, stronger effect = lower value 0.987 | locus YNL250W, strain rad50, stronger effect = lower value 0.976 | locus YNL271C, strain bni1, stronger effect = lower value 0.983 | locus YNL298W, strain CLA4, stronger effect = lower value 1 | locus YNL307C, strain MCK1, stronger effect = lower value 0.981 | locus YNL322C, strain KRE1 (second series), stronger effect = lower value 0.992 | locus YNL322C, strain KRE1, stronger effect = lower value 1 | locus YNR049C, strain mso1, stronger effect = lower value 1.01 | locus YNR052C, strain pop2, stronger effect = lower value 1 | locus YOL006C, strain TOP1, stronger effect = lower value 0.999 | locus YOL012C, strain htz1 0.886 | locus YOL147C, strain pex11, stronger effect = lower value 0.995 | locus YOR001W, strain rrp6, stronger effect = lower value 0.989 | locus YOR061W, strain CKA2, stronger effect = lower value 0.993 | locus YOR069W, strain VPS5, stronger effect = lower value 0.998 | locus YOR070C, strain gyp1, stronger effect = lower value 1 | locus YOR080W, strain dia2, stronger effect = lower value 1 | locus YOR083W, strain WHI5, stronger effect = lower value 0.978 | locus YOR106W, strain vam3, stronger effect = lower value 0.99 | locus YOR136W, strain idh2, stronger effect = lower value 0.974 | locus YOR144C, strain elg1, stronger effect = lower value 0.992 | locus YOR184W, strain ser1, stronger effect = lower value 0.988 | locus YOR231W, strain MKK1, stronger effect = lower value 1 | locus YOR265W, strain rbl2, stronger effect = lower value 0.998 | locus YOR270C, strain vph1, stronger effect = lower value 1.05 | locus YOR290C, strain snf2, stronger effect = lower value 0.993 | locus YOR316C, strain cot1, stronger effect = lower value 0.985 | locus YPL051W, strain arl3, stronger effect = lower value 1 | locus YPL078C, strain atp4, stronger effect = lower value 0.982 | locus YPL106C, strain sse1, stronger effect = lower value 0.985 | locus YPL240C, strain hsp82, stronger effect = lower value 0.998 | locus YPL241C, strain CIN2, stronger effect = lower value 1 | locus YPL256C, strain CLN2, stronger effect = lower value 1.03 | locus YPR119W, strain clb2, stronger effect = lower value 0.983 | locus YPR141C, strain kar3, stronger effect = lower value 0.988 | locus YPR163C, strain tif3, stronger effect = lower value 0.997 | locus YPR167C, strain met16, stronger effect = lower value 0.994 | strain wtn01, stronger effect = lower value 0.964
